# Laboratory results published in ChEMBL document CHEMBL1157539, “Thousands of chemical starting points for antimalarial lead identification” (Nature, 2010).
# Key:
# Type in all cases: functional
# Plasmodium falciparum [1] = assay: GSK_TCMDC: Inhibition of Plasmodium falciparum 3D7 in whole red blood cells, using parasite LDH activity as an index of growth. Test compounds present at 2uM
# Plasmodium falciparum [2] = assay: GSK_TCMDC: Inhibition of Plasmodium falciparum Dd2 in whole red blood cells, using parasite LDH activity as an index of growth. Test compounds present at 2uM
# HepG2 = assay: GSK_TCMDC: Percent inhibition of human HepG2 cell line. Test compounds present at 10uM.
Compound,Inhibition (Plasmodium falciparum [1]) [%],Inhibition (Plasmodium falciparum [2]) [%],Inhibition (HepG2) [%]
Nc1cccc(CNCc2ccc(-c3cccc(-c4nc5cc(F)ccc5[nH]4)c3)cc2)c1.O=C(O)C(F)(F)F,100,94,36
CC1(C)CCC(C)(C)c2c1ccc(C1CCN(CCCCNC(=O)c3ccc(-c4ccc(Cl)cc4)cc3)CC1)c2O,100,72,100
Cc1ccc2nc(C)n(C3CCN(C(=O)C4(c5ccccc5)CC4)CC3)c2c1,100,83,8
O=C(c1cccc(Cl)c1)N1CCN(c2ccc([N+](=O)[O-])c(NC3CC3)c2)CC1,100,79,11
COc1ccccc1CNC(=O)c1cc(Br)cc(N2CCN(c3ccncc3)CC2)c1.O=C(O)C(F)(F)F,95,76,43
CCCNCc1ccc(-c2ccc(CN(Cc3ccc4c(c3)OCO4)C(=O)[C@H]3CCCO3)cc2)nc1.O=C(O)C(F)(F)F,90,39,18
COc1ccc(CNC(=O)c2cnc3cc(-c4c(C)noc4C)ccc3c2Nc2ccccc2C(C)(C)C)cc1.Cl,99,69,9
CCOc1cccc(C(=O)Nc2cccc(CN3CCCN(Cc4cccc(O)c4)CC3)c2)c1.O=C(O)C(F)(F)F,85,18,17
Cc1nc(N)nc(N)c1CCCOc1ccccc1Br,97,5,53
O=C(Cc1c[nH]cn1)Nc1cccc(-c2cccc(-c3nc4ccccc4[nH]3)c2)c1,97,60,24
COc1ccccc1C(C)NCC(=O)Nc1cccc(C(=O)Nc2cccc(C(F)(F)F)c2)c1 (stereo not given),91,39,34
O=C(Nc1ccc2c(c1)CCC2)N[C@H]1CCN(CCCCCNC(=O)C2CC2c2ccc(Cl)c(Cl)c2)C1 (stereo not given in full),86,0,37
COc1ccc(-c2ccc(CNC(=O)c3ccc(C#N)cc3)c(F)c2)cc1CN1CCCN(C)CC1.O=C(O)C(F)(F)F,90,1,6
CN1CCN(c2ccc(Nc3ncc([N+](=O)[O-])c(Nc4ccccc4O)n3)cc2)CC1.O=C(O)C(F)(F)F,100,97,98
COc1cccc(Nc2nccc(-c3c(-c4cccc(NC(=O)c5c(F)cccc5F)c4)nn4ccccc34)n2)c1,98,98,35
COc1ccc(-c2nc3c(NCc4ccccc4)nccc3[nH]2)c(OC)c1,99,21,16
O=C(NCCCCN1CCC(c2ccc(Br)cc2)CC1)c1ccc(NC(=O)c2ccc(Cl)cc2)cc1,100,86,17
Fc1ccc2cc(C=Cc3ccncc3)[nH]c2c1,100,89,0
Cc1ccc(C2(CN3CCC(NC(=O)c4cc[nH]n4)CC3)CCCCC2)cc1,97,96,0
Clc1cccc(-c2nc(Nc3ccnc(-c4ccc(CN5CCOCC5)cc4)c3)c3ccccc3n2)c1,100,65,8
